The list is not random: actives were taken first. Their share in the collection is about 7.5%.
Rab9 prom act = qHTS Assay for Rab9 Promoter Activators. Huh7 Rab9 promoter-luciferase reporter, luminescence, 24 h. Potency, µM (doses to about 9.22 µM), for inactives: at the top dose activation, negative = inhibition, usual class: activators. 320,000 tested, 2.8% active; further: % of control where 0% means no effect; nearly all actives have a fitted effect of over 60% in size
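Luminescence from Amplite-detected luciferase (10 minutes, ambient) reports Rab9 promoter activation. Before that, stable Rab9-luciferase Huh7 cells (1500/well, reduced-serum OP-MEM I plus 10% FBS) were exposed to compound for 24 hours at 37C.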
FLuc counter = qHTS profiling assay for firefly luciferase inhibitor/activator using purifed enzyme and Km concentrations of substrates (counterscreen for miR-21 project) | purified FLuc, Km substrates, luminescence inhibition | Potency, µM (top dose mostly 57.5 µM), for inactives: at the highest dose activity change, negative = inhibition, hits mostly inhibitors | 360,000 tested, 6.9% active;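 further: plate controls were vehicle for no effect and reference inhibitor for full effect; nearly all actives have a fitted effect of over 55% in size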
Target sequence (P08659 whole entry, looked up): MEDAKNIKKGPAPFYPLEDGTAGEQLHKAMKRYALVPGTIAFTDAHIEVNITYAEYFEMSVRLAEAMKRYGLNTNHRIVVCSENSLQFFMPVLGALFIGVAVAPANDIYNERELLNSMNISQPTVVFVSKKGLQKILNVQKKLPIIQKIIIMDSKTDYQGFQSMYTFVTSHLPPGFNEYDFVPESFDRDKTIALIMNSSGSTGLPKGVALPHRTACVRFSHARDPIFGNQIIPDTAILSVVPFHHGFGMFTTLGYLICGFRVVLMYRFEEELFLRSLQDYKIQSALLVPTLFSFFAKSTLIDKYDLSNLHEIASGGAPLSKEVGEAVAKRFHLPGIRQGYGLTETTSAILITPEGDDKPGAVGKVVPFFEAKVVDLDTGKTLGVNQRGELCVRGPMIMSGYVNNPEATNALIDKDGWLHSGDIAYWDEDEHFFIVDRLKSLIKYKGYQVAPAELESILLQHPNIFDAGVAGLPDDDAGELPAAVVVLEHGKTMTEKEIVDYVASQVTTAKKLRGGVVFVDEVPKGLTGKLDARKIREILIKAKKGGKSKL
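Purified P. pyralis luciferase (10nM final) with 10uM D-luciferin and 10uM ATP (Km levels) in 50mM Tris acetate pH 7.5, 10mM Mg acetate, 0.01% Tween-20, 0.05% BSA; qHTS 6-point titration, ~60 µM downward; luminescence read.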
NPC1 promoter act = qHTS Assay for NPC1 Promoter Activators; Huh7 NPC1 promoter luciferase reporter, 24 h; Potency, µM (top dose mostly 9.22 µM), for inactives: top-dose activation, hits mostly activators; 320,000 tested, 2.4% active; AID 485313, 2010; further: % of control where 0% means no effect; nearly all actives have a fitted effect of over 60% in size
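Luminescence read-out of NPC1 promoter-driven luciferase in stably transfected Huh7 cells; compounds delivered in DMSO and left 24 h at 37C, 5% CO2, qHTS titration format.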
SMN2 splice enh = qHTS Assay for Enhancers of SMN2 Splice Variant Expression. HEK293 SMN2-luciferase splicing reporter, luminescence, 30-36 h. Potency, µM (titrated, usually from 46.1 µM), for the others: at the top dose activity change, positive = activation, hits mostly activators. 210,000 tested, 2.8% active. AID 1458, 2008; further: % of control where 0% means no effect; nearly all actives have a fitted effect of over 55% in size
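HEK293 cells carry an SMN2 minigene-luciferase reporter in which exon 7 inclusion puts luciferase in frame. Cells were seeded at 2000 cells/well, attached for 10-12 hours, then exposed to compounds for 30-36 hours at 37C before ONE-Glo luminescence.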
ELG1 genotox = qHTS screen for small molecules that induce genotoxicity in human embryonic kidney (HEK293T) cells expressing luciferase-tagged ELG1 | HEK293T ELG1-luciferase reporter, luminescence, 16 h | Potency, µM (doses to about 46 µM), for inactives: at the top dose activity change, positive = activation, most hits filed as activators | 330,000 tested, 1.3% active; further: % of control where 0% means no effect; nearly all actives have a fitted effect of over 60% in size
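HEK293T cells expressing luciferase-tagged ELG1 were exposed to compound or DMSO vehicle for 16 hr at 37 °C and 5% CO2. Luciferase activity was then measured with ONE-Glo after 30 min at room temperature.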
* hit, by the source's call; ? = inconclusive; · = no result shown; [ ] = another dose, or the depositor's remark. The call rests on the fitted dose curve; in most records, active means well fitted curve in the direction sought with a large enough effect; inconclusive means small, poorly fitted or top-dose-only effect, or another doubt; inactive means no such curve, though single readings can be large; an effect the other way counts as inactive or inconclusive. Potency means the concentration at half of the fitted maximal effect.

SMILES	Rab9 prom act	FLuc counter	NPC1 promoter act	SMN2 splice enh	ELG1 genotox
COc1ccc(NC(=O)COc2ccc(/C=N/O)cc2OC)cc1	?	21µM*	?	·	?
C=CCn1c(CCCOc2ccc(Cl)cc2Cl)nnc1SCC(=O)Nc1nccs1	7%	13µM*	0%	-2%	-3%
CCOC(=O)N1CCN(c2ncnc3c2cnn3-c2ccc(OC)cc2)CC1	-2%	-1%	2%	4%	2%
CCOC(=O)c1ccc(NC(=O)c2cc3ccccc3o2)cc1	?	9.5µM*	?	-15%	15%
FC(F)(F)Oc1ccc(NC(=S)NCCCN2CCOCC2)cc1	2%	7%	1%	-21%	-2%
CCOC(=O)C1(Cc2cccc(OC)c2)CCCN(Cc2cc(OC)c(O)c(OC)c2)C1 (centres undefined)	7%	-3%	4%	·	-4%
Cn1c(NC(=O)/C=C\c2ccccc2)cc(=O)n(C)c1=O	3.5µM*	?	30%	·	?
Cc1cccc(NC(=O)Nc2cccc(F)c2)n1	?	13µM*	?	11%	?
O=C(O)c1cc(S(=O)(=O)Nc2ccc3c(c2)OCCO3)c(Cl)cc1Cl	4%	?	2%	-12%	9.2µM*
O=C(CCn1c(=O)[nH]c2ccccc2c1=O)NCCSCc1ccccc1	1%	0%	-1%	-26%	2%
Cc1noc(-c2ccc(-c3noc(-c4ccc(Cl)cc4)n3)cc2)n1	·	0%	·	·	·
CCOC(=O)C1=C(COC(=O)COc2ccccc2C#N)NC(=O)NC1C (centres undefined)	1%	0%	-4%	·	9%
O=C(CNc1ccccc1)N/N=C/c1cn(-c2ccccc2)nc1-c1ccccc1	11%	-4%	-4%	-16%	-4%
COc1cc(/C=C2\OC(=O)c3c(OC)cccc32)ccc1O	?	3.4µM*	?	-13%	10µM*
CC1CCCC(C)N1C(=O)CSc1nnc(-c2cccs2)o1 (centres undefined)	1.6µM*	12µM*	1.1µM*	11µM*	?
CC1CN(C(=O)c2cc([N+](=O)[O-])cc([N+](=O)[O-])c2)CC(C)O1 (centres undefined)	3.2µM*	15µM*	?	·	?
C[C@@H](C(=O)Nc1nc2ccc(F)cc2s1)N1C(=O)C2CC=CCC2C1=O (some centres undefined)	2%	-18%	13%	31%	3%
CCc1ccc(NC(=O)C2C3/C=C\CCCCC32)cc1 (centres undefined)	3.2µM*	?	4.5µM*	11µM*	?
COC(=O)c1ccc(OCC(=O)c2ccc(C)c(C)c2)cc1	22%	?	26%	19%	3%
CCOC(=O)CSc1nc(N)c2c3c(sc2n1)CCCC3	2%	9.5µM*	6%	-5%	23%
N=c1oc2c3c4c(cc2cc1C(=O)Nc1ccccc1)CCCN4CCC3	?	1.9µM*	?	10µM*	?
O=S(=O)(c1ccc(F)cc1)N1CCN(c2nc(-c3ccc(F)cc3)cs2)CC1	-3%	-3%	0%	-34%	-6%
O=C(/C=C/c1ccco1)Nc1cccc(NC(=O)/C=C/c2ccco2)n1	3.2µM*	1.7µM*	?	?	-3%
COc1ccc(NC(=O)Nc2ccc(F)c(Cl)c2)cc1	2.8µM*	?	3.5µM*	14µM*	4%
Cc1cccc(NC(=S)NC(=O)/C=C/c2ccco2)c1	-10%	?	-29%	7%	?
SMILES	Rab9 prom act	FLuc counter	NPC1 promoter act	SMN2 splice enh	ELG1 genotox
CC1CCN(c2ccc(C(=O)NCc3cccs3)cn2)CC1	?	24µM*	?	15%	?
C/C(=N\NC(=O)c1cc(O)ccc1O)c1cccc(NC(=O)c2ccc(Cl)cc2)c1	14%	1.1µM*	?	·	3%
CCN(CC)S(=O)(=O)c1nnc(NC(=O)COc2ccccc2F)s1	·	11µM*	·	·	·
CC(=O)N1N=C(c2ccc3ccccc3c2)OC1(C)C	-2%	?	-4%	-16%	0%
COc1cccc(NC(=O)c2cc(-c3ccccn3)nc3ccccc23)c1	3%	-19%	-3%	·	-9%
COc1ccc(N2CC(NC(=O)/C=C\c3ccc4c(c3)OCO4)CC2=O)cc1 (centres undefined)	·	-13%	·	·	·
CN(CC(=O)Nc1ccccc1Br)C(=O)CNC(=O)Cc1cccc2ccccc12	-2%	4%	-3%	·	7%
COc1cc(/C(C)=N/NC(=O)C(O)(c2ccccc2)c2ccccc2)ccc1O	26%	-6%	-2%	9%	15%
O=c1[nH]c(-c2ccccn2)nc(C(F)(F)F)c1Br	-4%	-1%	-6%	·	20%
CCOc1ccccc1NC(=O)N1CCN(C)c2ncccc21	·	0%	·	-19%	·
COc1ccc(NC(=O)Cn2cc(C(=O)C3CCCCC3)c3ccccc32)cc1	·	3%	·	-26%	·
O=C(Nc1ccc2[nH]ncc2c1)c1ccccc1	3.2µM*	13µM*	2.8µM*	·	?
COc1cc(/C=C(\C#N)C(=O)Nc2ccccc2C(=O)O)cc(Cl)c1OC	-1%	27µM*	-9%	2%	0%
Nc1nc(CSC(=S)N2CCOCC2)nc(Nc2ccccc2)n1	3.5µM*	13µM*	?	11µM*	21µM*
Cc1occc1C(=O)NNC(=S)Nc1ccccc1	2.5µM*	?	?	?	?
COc1ccc(NC(=O)c2c(NCc3ccc(N(C)C)cc3)sc3c2CCC3)cc1	·	11µM*	·	·	·
O=C(Nc1nc2ccccc2[nH]1)c1cc(F)cc(F)c1	0.63µM*	2.7µM*	1.8µM*	·	?
CCc1nc(Nc2cccc(O)c2)c2oc3ccccc3c2n1	1%	19µM*	12%	·	-10%
COc1ccc(NC(=O)Cn2nnc(C(=O)NCc3cccs3)c2N)cc1Cl	-2%	-2%	-3%	·	13%
Cc1ccc(C)c(C2=NNC(=NCc3ccccc3)SC2)c1	1%	-15%	11%	-3%	-10%
Cc1cc2nc(-c3cccc(NC(=O)c4ccc(Br)o4)c3)oc2cc1C	3%	17µM*	-4%	-4%	18%
OC[C@H]1O[C@@H](n2cnc3cncnc32)[C@H](O)[C@@H]1O	-2%[46.1 µM]	·	7%[46.1 µM]	-24%	·
CC1CCCCN1C(=O)CSc1nnc(-c2cccs2)o1 (centres undefined)	2.2µM*	21µM*	3.5µM*	·	?
O=C(c1ccco1)N1CCC2(CC1)CN(c1cccc(-c3ccccc3)c1)C2	·	·	·	-47%	·
Nc1nnc(/C=C/c2ccccc2Cl)s1	3.5µM*	6.7µM*	?	·	?
Cc1ccc(CNC(=O)c2cc3c(s2)-c2ccccc2SC3)cc1	·	-6%	·	-53%	·
Cc1cc2oc(C(=O)Nc3cccc(-c4nc5ccccc5o4)c3)c(C)c2cc1Cl	·	-2%	·	·	·

Compound activity as filed in PubChem BioAssay.
